The record followed here is PubChem BioAssay.

Calls of active or inactive are those of the source.

In one test the target is Albumin (Bos taurus) (UniProt P02769). Kind of test: bovine serum albumin binders on microarray, profiling panel, artefact control for SMM control protein annotation, biochemical, small-molecule microarray, Alexa647 label, 635/667 nm fluorescence (AID 1118).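 Note: score merges 667 nm emission intensity and signal-to-noise per printed compound spot.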 To be noted: BSA-A647 binding, fluorescence 635 nm, higher = more signal.
Sequence of Albumin (Bos taurus) (P02769 whole entry, looked up): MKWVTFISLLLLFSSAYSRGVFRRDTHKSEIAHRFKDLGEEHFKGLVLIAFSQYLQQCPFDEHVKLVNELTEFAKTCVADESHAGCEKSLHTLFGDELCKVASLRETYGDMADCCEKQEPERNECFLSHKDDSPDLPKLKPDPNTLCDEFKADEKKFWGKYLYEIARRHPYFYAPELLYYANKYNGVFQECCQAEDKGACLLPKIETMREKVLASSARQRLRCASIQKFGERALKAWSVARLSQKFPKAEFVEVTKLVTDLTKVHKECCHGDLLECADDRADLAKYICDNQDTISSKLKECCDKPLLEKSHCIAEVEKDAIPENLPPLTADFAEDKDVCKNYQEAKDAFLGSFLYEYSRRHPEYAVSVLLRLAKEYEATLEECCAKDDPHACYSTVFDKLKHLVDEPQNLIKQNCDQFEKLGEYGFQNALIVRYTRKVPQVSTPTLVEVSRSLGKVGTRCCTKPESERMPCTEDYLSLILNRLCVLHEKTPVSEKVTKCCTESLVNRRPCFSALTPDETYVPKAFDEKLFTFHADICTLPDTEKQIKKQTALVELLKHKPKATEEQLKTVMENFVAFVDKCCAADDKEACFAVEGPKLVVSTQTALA
Test [1] can be described thus: small-molecule microarray binders of probe aXIP, primary screen, biochemical, NeuroSMM set, 635/667 nm fluorescence (AID 1119).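 Note: probe is the protein aXip251-270 applied at 1 µg/mL to compound-printed slides; binding of probe to printed compounds measured as 667 nm fluorescence plus signal to noise.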 To be noted: higher = more signal, called active from +8 up or from −8 down.
A short description of test [2]: small-molecule binders of probe aNOTCH3, primary screen, biochemical, small-molecule microarray, 635/667 nm fluorescence (AID 1120).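 Note: probe is a biotin-tagged antibody raised against NOTCH3 rather than NOTCH3 protein; score merges spot fluorescence near 667 nm with spot signal to noise.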 To be noted: higher = more signal.
Test [3] can be described thus: small-molecule binders of probe aNOTCH2, primary screen, biochemical, small-molecule microarray, 635/667 nm fluorescence (AID 1121).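 Note: score merges feature fluorescence read at 667 nm with its signal to noise.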 As to conditions: higher = more signal.
In test [4] the target is Carbonic anhydrase 2 (Homo sapiens) (UniProt P00918). The test can be described thus: CAII small-molecule binders, profiling panel, biochemical, small-molecule microarray, Alexa647-labelled CAII (AID 1122). To be noted: CAII-A647 binding fluorescence, higher = more signal.
Test [5] is described as follows: COS7 lysate on small-molecule microarray, probe aHis, 635 nm (AID 1123).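 Note: z-score combines 667nm fluorescence intensity with signal-to-noise per printed compound spot.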 As to conditions: COS7 cell lysate, fluorescence, higher = more signal.
Test [6] in a line: compound binding in COS7 lysate, probe aLAP1, primary screen, cell lysate, small-molecule microarray (AID 1124).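 Note: lysate comes from COS7 cells expressing LAP1 and is applied at 0.3 µg/mL; score merges spot fluorescence near 667 nm with signal-to-noise over triplicate slides.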 To be noted: probe aLAP1, fluorescence, higher = more signal.
The next test relates to Sam68 (KHDRBS1). The test can be described thus: Sam68 small-molecule binders, primary screen, biochemical, small-molecule microarray, 635 nm fluorescence (AID 1125).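 Note: score merges 667 nm channel intensity with signal to noise over triplicate slides.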 As to conditions: small-molecule microarray binding, higher = more signal.
For test [7], the system named is Chordin-like protein 2 (CHRDL2). The test can be described thus: CHRDL2 small-molecule binders, primary screen, biochemical, small-molecule microarray, 635 nm fluorescence (AID 1126).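 Note: printed compound slides probed with Chrdl2 protein at 4 µg/mL for 1 h at 4 C; score merges 667 nm emission intensity with signal to noise over three replicate slides.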 As to conditions: small-molecule microarray binding, fluorescence 635 nm; higher = more signal.
For test [8], the target named is Concanavalin-A (Canavalia ensiformis) (UniProt P02866). The test can be described thus: ConA small-molecule binders, primary screen, artefact control for SMM control protein annotation, biochemical, small-molecule microarray, Alexa647 label, 635 nm (AID 1127).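 Note: z combines 667 nm emission intensity with signal-to-noise across three replicate slides.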 To be noted: ConA-A647 binding fluorescence, higher = more signal.
Sequence of Concanavalin-A (Canavalia ensiformis) (P02866 whole entry, looked up): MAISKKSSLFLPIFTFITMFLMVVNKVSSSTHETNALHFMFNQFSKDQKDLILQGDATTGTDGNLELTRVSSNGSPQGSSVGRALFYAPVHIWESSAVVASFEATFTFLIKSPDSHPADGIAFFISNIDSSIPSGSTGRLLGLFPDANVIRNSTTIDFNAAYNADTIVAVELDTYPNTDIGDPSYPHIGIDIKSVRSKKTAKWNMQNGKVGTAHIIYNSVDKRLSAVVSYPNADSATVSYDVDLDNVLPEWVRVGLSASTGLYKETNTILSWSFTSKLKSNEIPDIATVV
Test [9] in a line: anti-His antibody binders, primary screen, artefact control for SMM control protein annotation, biochemical, small-molecule microarray, 635 nm fluorescence (AID 1128).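 Note: score merges feature fluorescence with signal-to-noise for each printed compound spot.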 To be noted: anti-His Alexa647 antibody binding, higher = more signal.
In test [10] the test system is Human papillomavirus type 1a E7 protein (residues 1-88). The test can be described thus: HPV1a E7 small-molecule binders, primary screen, biochemical, small-molecule microarray, residues 1-88, 635 nm (AID 1129). To be noted: small-molecule microarray binding, fluorescence 635 nm; higher = more signal.
The target in test [11] is Focal adhesion kinase 1 (Homo sapiens) (UniProt Q05397). The test can be described thus: small-molecule microarray binders of FAK, primary screen, biochemical, 635/667 nm fluorescence, BSA, DTT (AID 1130).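 Note: composite of spot emission at 667 nm and signal to noise over triplicate slides.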 As to conditions: PTK2 binding, 635 nm fluorescence, higher = more signal.
Sequence of Focal adhesion kinase 1 (Homo sapiens) (Q05397 whole entry, looked up): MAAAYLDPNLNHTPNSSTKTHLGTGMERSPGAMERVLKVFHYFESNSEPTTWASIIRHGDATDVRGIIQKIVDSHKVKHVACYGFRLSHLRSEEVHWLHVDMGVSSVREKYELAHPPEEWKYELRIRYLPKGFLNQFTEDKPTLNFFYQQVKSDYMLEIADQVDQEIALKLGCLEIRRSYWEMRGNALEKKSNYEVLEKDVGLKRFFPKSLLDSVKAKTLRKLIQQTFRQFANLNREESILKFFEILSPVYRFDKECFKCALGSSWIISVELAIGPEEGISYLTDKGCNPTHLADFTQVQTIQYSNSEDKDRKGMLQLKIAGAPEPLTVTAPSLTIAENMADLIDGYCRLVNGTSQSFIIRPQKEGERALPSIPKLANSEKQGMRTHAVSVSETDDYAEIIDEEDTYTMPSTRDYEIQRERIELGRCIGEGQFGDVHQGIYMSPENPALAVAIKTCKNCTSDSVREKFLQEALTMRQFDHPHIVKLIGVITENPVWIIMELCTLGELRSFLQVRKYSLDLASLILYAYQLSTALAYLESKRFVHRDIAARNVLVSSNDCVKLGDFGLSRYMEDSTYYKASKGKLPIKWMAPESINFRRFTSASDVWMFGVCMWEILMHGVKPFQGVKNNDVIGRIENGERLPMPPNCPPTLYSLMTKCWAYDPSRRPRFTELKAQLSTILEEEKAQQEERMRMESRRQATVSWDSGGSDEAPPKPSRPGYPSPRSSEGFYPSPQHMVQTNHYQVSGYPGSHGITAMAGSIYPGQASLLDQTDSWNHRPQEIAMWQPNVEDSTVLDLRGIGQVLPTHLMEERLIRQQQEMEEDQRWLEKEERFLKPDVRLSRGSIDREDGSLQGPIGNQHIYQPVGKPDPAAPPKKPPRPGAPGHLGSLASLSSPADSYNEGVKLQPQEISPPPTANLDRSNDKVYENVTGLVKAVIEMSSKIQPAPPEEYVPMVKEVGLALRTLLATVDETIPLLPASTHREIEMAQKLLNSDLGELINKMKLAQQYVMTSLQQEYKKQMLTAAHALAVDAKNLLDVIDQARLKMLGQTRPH
Test [12] concerns Fibrinogen (Alexa647-labelled). The test can be described thus: fibrinogen binders on compound microarrays, profiling panel, artefact control for SMM control-protein annotation, biochemical, small-molecule microarray, 635/667 nm fluorescence (AID 1131).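 Note: z-score merges 667 nm fluorescence with per-spot signal-to-noise over triplicate slides.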 As to conditions: fibrinogen-A647 binding fluorescence, higher = more signal.
For test [13], the target named is Follistatin (Homo sapiens) (UniProt P19883). Kind of test: follistatin binders on small-molecule microarrays, primary screen, biochemical, small-molecule microarray, 635/667 nm fluorescence (AID 1132). As to conditions: FST binding, 635 nm fluorescence, higher = more signal.
Sequence of Follistatin (Homo sapiens) (P19883 whole entry, looked up): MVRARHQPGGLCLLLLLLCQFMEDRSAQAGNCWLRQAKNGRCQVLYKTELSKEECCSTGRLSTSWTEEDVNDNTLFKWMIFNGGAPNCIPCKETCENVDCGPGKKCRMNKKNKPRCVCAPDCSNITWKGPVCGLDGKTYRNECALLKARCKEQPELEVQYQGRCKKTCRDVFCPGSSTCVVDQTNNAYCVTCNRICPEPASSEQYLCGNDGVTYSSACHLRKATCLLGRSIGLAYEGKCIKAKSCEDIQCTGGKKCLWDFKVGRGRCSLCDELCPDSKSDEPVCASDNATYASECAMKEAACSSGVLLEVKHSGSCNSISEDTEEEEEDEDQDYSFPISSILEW
Test [14] has as its target Fibroblast growth factor 2 (Homo sapiens) (UniProt P09038). Kind of test: FGF2 binders on small-molecule microarrays, primary screen, biochemical, small-molecule microarray, 635/667 nm fluorescence (AID 1133). As to conditions: small-molecule microarray binding, FGF2, fluorescence 635/667; higher = more signal.
Test [15] is described as follows: mitochondrial membrane potential change in A549 cells, profiling panel, cell-based, JC-1 fluorescence, basal, 24 h, 100 nL (AID 1138).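 Note: A549 lung adenocarcinoma cells under basal conditions with no added stimulus; test concentration not given here.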 As to conditions: higher = more signal.
A further test concerns Lefty1. The test can be described thus: Lefty1 binders on small-molecule microarrays, primary screen, biochemical, small-molecule microarray, 635/667 nm fluorescence (AID 1139). To be noted: small-molecule microarray binding, fluorescence 635/667; higher = more signal.
The test system of test [16] is wheat germ agglutinin (Triticum aestivum), Alexa647-labelled. The test can be described thus: wheat germ agglutinin binders on compound microarrays, profiling panel, artefact control for SMM control-protein annotation, biochemical, small-molecule microarray, 635/667 nm fluorescence (AID 1140).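 Note: score merges 667 nm feature emission with signal to noise over triplicate slides.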 As to conditions: WGA-A647 binding, 635 nm fluorescence, higher = more signal.

Test [17] concerns the target Luciferin 4-monooxygenase (Photinus pyralis) (UniProt P08659). The test can be described thus: firefly luciferase enzyme inhibitors, primary screen, biochemical, luminescence, purified enzyme, 2006 set (AID 1141).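 Note: cell-free assay with purified firefly luciferase at 100 ng per well in PBS; test concentration not given here.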 As to conditions: SteadyGlo luminescence, 30 min, higher = more signal, called active from +8 up or from −8 down.

Sequence of Fibroblast growth factor 2 (Homo sapiens) (P09038 whole entry, looked up): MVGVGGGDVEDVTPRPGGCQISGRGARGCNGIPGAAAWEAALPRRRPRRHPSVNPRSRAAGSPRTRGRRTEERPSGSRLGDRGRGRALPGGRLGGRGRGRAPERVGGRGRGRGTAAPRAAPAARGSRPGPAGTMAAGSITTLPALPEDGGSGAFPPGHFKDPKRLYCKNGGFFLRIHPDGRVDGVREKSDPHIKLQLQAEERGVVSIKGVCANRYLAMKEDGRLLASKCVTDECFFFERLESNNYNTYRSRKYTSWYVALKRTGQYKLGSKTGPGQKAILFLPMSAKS
Sequence of Luciferin 4-monooxygenase (Photinus pyralis) (P08659 whole entry, looked up): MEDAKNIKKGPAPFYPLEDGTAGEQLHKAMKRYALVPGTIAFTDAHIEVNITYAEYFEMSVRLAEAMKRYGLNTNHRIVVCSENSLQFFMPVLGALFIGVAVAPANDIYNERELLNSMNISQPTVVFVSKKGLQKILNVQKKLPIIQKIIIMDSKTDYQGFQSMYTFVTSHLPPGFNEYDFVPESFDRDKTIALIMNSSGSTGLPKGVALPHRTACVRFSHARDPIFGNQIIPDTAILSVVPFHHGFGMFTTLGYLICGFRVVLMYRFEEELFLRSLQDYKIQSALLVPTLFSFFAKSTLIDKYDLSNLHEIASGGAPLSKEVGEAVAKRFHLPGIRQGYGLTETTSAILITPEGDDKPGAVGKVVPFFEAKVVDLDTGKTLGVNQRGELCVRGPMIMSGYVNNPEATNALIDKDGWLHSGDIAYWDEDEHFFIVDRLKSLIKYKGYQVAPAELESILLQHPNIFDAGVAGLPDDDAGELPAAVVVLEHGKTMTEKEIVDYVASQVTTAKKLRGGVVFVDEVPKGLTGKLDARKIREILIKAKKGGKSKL

As to `C[C@@H]1CC[C@H]2C(=O)O[C@@H](CN=[N+]=[N-])CN2[C@H]1c1ccc(Br)cc1`, the composite z-score in the test with Albumin (Bos taurus) was 0.677; in test [2], -0.0343; in test [3], -0.0287; in test [4], 0.236; in test [5] it was 1.02; in test [6], 0.373. Besides, the composite z-score in the test on Sam68 (KHDRBS1) was 1.12; in test [7] it was 0.526; in test [8] it was 1.07; in test [9], 2.89; in test [10] it was 1.15; in test [11], 0.694. Moreover, the composite z-score is 0.952 in [12]; 0.515 in test [13]; 0.376 in test [14]; 0.506 in the test with Lefty1; 0.829 in test [16]. The composite Z-score in test [1] was -0.283 (inactive). In addition, the z-score in test [15] is 0.285; in test [17] it was -1.59 (inactive).
For the compound `COC(=O)[C@H](Cc1ccccc1)NC(=O)[C@@H](C)CO`, the composite z-score in the test with Albumin (Bos taurus) is 0.317; in test [2] it was 0.226; in test [3] it was -0.181; in [4] it was 0.465; in test [5] it was 0.207; in [6] it was 0.143. Also, the composite z-score is 0.48 in the test with Sam68 (KHDRBS1); 0.501 in test [7]; -1.01 in test [8]; 0.0868 in test [9]; -0.196 in test [10]; -0.233 in test [11]. In addition, the composite z-score was found to be 0.115 in test [12]; 1.28 in test [13]; 0.592 in test [14]; 1.5 in the test with Lefty1; 0.821 in [16]. Also, the composite Z-score in test [1] is 0.047 (inactive). Besides, the z-score in test [15] was -1.2; in test [17] it was 0.716 (inactive).
With `CCOC(=O)[C@H](Cc1ccccc1)NC(=O)CCC1CC(OC(=O)NCCc2ccc(F)cc2)CC2(CCCC(COC(=O)NCc3cccc(C(F)(F)F)c3)O2)O1` (stereo not given in full), the composite z-score in the test with Albumin (Bos taurus) was 0.825; in test [2] it was 0.148; in test [3], -0.192; in test [4], 0.499; in [5], 2.08; in [6], 0.137. Further, the composite z-score with Sam68 (KHDRBS1) worked out at 1.3; in test [7], 0.285; in test [8], 1.06; in test [9] it was 0.554; in [10] it was 1.16; in [11] it was 0.31. Besides, the composite z-score in test [12] was found to be 0.943; in test [13], 0.787; in test [14], 0.696; in the test with Lefty1, 1.64; in test [16] it was 0.502. In addition, in test [1], the composite Z-score was 1.43 (inactive). Further, the z-score is 0.578 in [15] and 0.871 (inactive) in [17].
On to `CCN1C(=O)[C@H]2[C@H]3[C@H](O)[C@H](O)CC(=NOCC=C(C)CCC=C(C)C)[C@@H]3CC[C@H]2C1=O`, for which the composite z-score in the test with Albumin (Bos taurus) was 0.44; in test [2] it was 0.144; in [3], -0.118; in test [4], 0.0577; in [5] it was 0.162; in test [6], 0.39. Further, the composite z-score in the test on Sam68 (KHDRBS1) is 1.25; in test [7], 1.39; in test [8], 0.13; in test [9], 0.521; in test [10], 0.344; in test [11], -0.0746. For the same compound, the composite z-score in test [12] was 0.493; in test [13], 1.31; in [14], 1.01; with Lefty1, 1.23; in [16], -0.207. In addition, the composite Z-score in test [1] is -0.496 (inactive). The z-score is -0.717 in test [15] and 0.146 (inactive) in [17].
For `COc1ccc(COC(=O)NN=C2C[C@@H](O)[C@@H](O)[C@@H]3[C@@H]4C(=O)N([C@@H](C)c5ccccc5)C(=O)[C@@H]4CC[C@H]23)cc1`, the composite z-score in the test with Albumin (Bos taurus) is 0.434; in [2], 0.24; in test [3] it was 0.867; in test [4] it was -0.277; in test [5], 0.232; in [6], -0.266. The composite z-score in the test on Sam68 (KHDRBS1) is -0.638; in test [7], -0.217; in test [8], 0.0744; in [9], -0.485; in [10], -0.521; in [11], -0.393. Besides, the composite z-score was -0.137 in test [12]; -0.528 in test [13]; -0.509 in test [14]; -0.794 in the test with Lefty1; 0.271 in test [16]. In test [1], the composite Z-score was -0.259 (inactive). Moreover, the z-score is -0.419 in test [15] and 0.779 (inactive) in test [17].
Turning to `C#CCCCON=C1C[C@@H](O)[C@@H](O)[C@@H]2[C@@H]3C(=O)N(C[C@@H]4CCCO4)C(=O)[C@@H]3CC[C@H]12`, the composite z-score with Albumin (Bos taurus) was 0.541; in test [2], -0.0662; in test [3] it was -0.115; in test [4], 0.239; in test [5] it was 0.335; in [6], 0.142. Besides, the composite z-score in the test on Sam68 (KHDRBS1) came out at 0.63; in test [7], 0.249; in test [8], 0.732; in [9] it was 0.185; in test [10], 0.508; in test [11] it was 0.235. Also, the composite z-score in test [12] was determined as 0.509; in test [13], 0.669; in test [14], 0.103; in the test with Lefty1, 0.388; in test [16] it was 0.0691. In test [1], the composite Z-score was 1.11 (inactive). Also, the z-score in test [15] is -0.544; in [17], 0.451 (inactive).
